Holding throughout (experiment): NCI-60 one-dose screen, 48 h (100 = growth as untreated, 0 = no growth, -100 = all killed)
Holding throughout (conditions): 10 µM unless noted

Assay [1] concerns K-562 leukemia.
Assay [2] deals with MALME-3M melanoma.
Assay [3] concerns MDA-MB-231 breast.
Assay [4] deals with RXF 393 renal.
Assay [5] deals with SF-268 CNS.
Assay [6] has as its system SF-295 CNS.
For assay [7], the system named is SF-539 CNS.
Assay [8] relates to UACC-257 melanoma.
The subject of assay [9] is M14 melanoma.
The subject of assay [10] is HCT-15 colon.
Assay [11] deals with HT29 colon.
For assay [12], the system named is SNB-75 CNS.
Assay [13] deals with SNB-19 CNS.
Assay [14] has as its system U251 CNS.
The subject of assay [15] is PC-3 prostate.
The test system of assay [16] is SK-MEL-5 melanoma.
For assay [17], the system named is UACC-62 melanoma.
Assay [18] relates to SK-MEL-28 melanoma.
For assay [19], the system named is SK-MEL-2 melanoma.
In assay [20] the test system is LOX IMVI melanoma.

Structures are written as SMILES. Compounds without any hit were thinned out: in the full panel of roughly 83,000, 20% have a hit.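 In brief: 96-well plates, 48 h treatment, single concentration, percent growth endpoint.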 Unmarked numbers belong to inactive results. Activity calls are given as the source filed them. How the source made its calls: active means growth percent below 10; inactive means the rest.

Regarding `C#Cc1nc(C2=C(C)C(O)/C(=N/O)C2)cs1` (stereo not drawn), the growth was 87.2% in assay [1]; 99.5% in assay [2]; -28.1% (active) in assay [3]; 93.7% in assay [4]; 65.3% in assay [5]; 65% in [6]. For the same compound, the growth is 25.5% in assay [7]; 90.7% in assay [8]; 93.8% in [9]; 88.1% in assay [10]; 113% in assay [11]; -85.7% (active) in assay [12]. Besides, the growth in assay [13] was 109%; in assay [14], 109%; in assay [15] it was 101%; in assay [16], 94.9%; in [17], 88%; in assay [18], 111%. Further, the growth in assay [19] is 103%.
Turning to `Cn1ccnc1C(=O)/C=C/c1ccc(NC(=O)Nc2ccc(F)cc2)cc1`, the growth is 9.78% (active) in [1]; 69% in assay [2]; 28.8% in [3]; 19.4% in assay [4]; 55.6% in assay [5]; 23.3% in assay [6]. For the same compound, the growth in assay [7] is -15.6% (active); in assay [8], 85.6%; in [9], 45.1%; in assay [10], 21%; in [11] it was 11.7%; in assay [12], 39.3%. Besides, the growth in [13] is 33.9%; in assay [14], 20.1%; in [15], 53.2%; in assay [16] it was 77.8%; in assay [17] it was 46.3%; in assay [18] it was 75.5%. The growth in assay [19] was 95%.
For `COc1cc2nc(-c3ccc(Cl)cc3)cc(OCCCNCC3CCCO3)c2cc1OC` (stereo not drawn), the growth in [1] was 16.7%; in [2], 12.3%; in [3], 33.8%; in assay [4], 31.3%; in [5], 77.9%; in [6] it was 34.5%. The growth in assay [7] is 56.4%; in [8], -33.9% (active); in assay [9], -71.5% (active); in assay [10], 23.9%; in assay [11], 16.1%; in [12], 60.4%. In addition, the growth in assay [13] was 82.5%; in [14] it was 61.4%; in assay [15], 52.2%; in assay [16], 50.1%; in [17], -56.2% (active); in assay [19], 124%.
`CCOC(=O)c1csc(NC(=O)CSc2nc3sc4c(c3c(=O)n2-c2ccc(Cl)cc2)CCCC4)n1`: the growth in [1] was 93.4%; in assay [2], 104%; in [3] it was 94.6%; in assay [4] it was 100%; in [5] it was 89%; in [6], 91.9%. Further, the growth in [7] is 104%; in [8], 100%; in assay [9], 93.1%; in assay [10] it was 97.7%; in assay [11], 122%; in assay [12] it was 86.2%. In addition, the growth was 96% in assay [13]; 98.4% in assay [14]; 92.4% in assay [15]; 78% in assay [16]; 85% in [17]; 105% in [18]. In addition, in [19], the growth is 105%.
`O=C(N/N=C/c1ccc[nH]1)c1[nH]c2ccc(Br)cc2c1-c1ccccc1`: the growth in assay [1] is 3.06% (active); in assay [2] it was 45.1%; in assay [3] it was 14%; in assay [4], 53.2%; in assay [5] it was 25.3%; in assay [6] it was 7.67% (active). Besides, the growth in assay [7] is 14.2%; in assay [8], 30.3%; in assay [9], 13.2%; in assay [10], 9.42% (active); in assay [11], 6.16% (active); in assay [12], 27.3%. Further, the growth is 30.6% in [13]; 21.8% in assay [14]; 15.2% in [15]; -34.3% (active) in assay [16]; 13.4% in [17]; 61.2% in assay [18]. Also, the growth in assay [19] is 31.9%.
As to `CCOC(=O)c1c(Nc2ccccc2)nn2c(N)c(C#N)c(-c3ccc(F)cc3)nc12`, the growth in [1] was 52.3%; in assay [2], 91.8%; in assay [3], 78.6%; in assay [4], 84.9%; in [5] it was 85.6%; in [6], 86.5%. Also, the growth is 88.1% in assay [7]; 101% in assay [8]; 91.2% in assay [9]; 69.8% in assay [10]; 97% in [11]; 82.4% in assay [12]. The growth in assay [13] was 94%; in [14], 88.7%; in assay [15] it was 80.3%; in [16], 88.7%; in assay [17], 84.6%; in assay [19] it was 100%.
`C/C(=N\NC(N)=O)c1c(O)sc(=O)[nH]c1=O`: the growth in [1] is 105%; in assay [2], 97.5%; in [3], 102%; in [4], 107%; in [5], 104%; in [6], 96.3%. The growth in assay [7] was 94.6%; in assay [8] it was 96.5%; in assay [9], 98.8%; in [10] it was 97.1%; in [11], 111%; in assay [12], 101%. For the same compound, the growth in assay [13] was 93.2%; in [14], 108%; in assay [15], 97%; in assay [16], 101%; in assay [17] it was 92.6%; in [18] it was 99.7%. For the same compound, the growth in assay [19] was 109%.
On to `NS(=O)(=O)c1cccc(Nc2nc(SCC(=O)c3ccc(Br)cc3)nc3ccccc23)c1`, for which the growth was 44.7% in assay [1]; 54.7% in assay [2]; 64.5% in [3]; 24.5% in assay [4]; 32.8% in assay [5]; 17.4% in assay [6]. Besides, the growth in assay [7] was 72%; in assay [8], 96.1%; in [9], 80.2%; in [10], 67.4%; in [11], 90.2%; in [12], 10.9%. For the same compound, the growth in [13] was 35.3%; in assay [14] it was 59.7%; in [15], 36.5%; in assay [16] it was 58.7%; in [17], 59.1%; in [18], 84.4%. Also, the growth in assay [19] is 89.9%.
Consider `N[C@@H](Cc1cn(-c2ccnc3ccccc23)nn1)C(=O)O`, for which the growth was 107% in assay [1]; 95.5% in assay [2]; 97.5% in assay [3]; 121% in assay [4]; 103% in assay [5]; 104% in assay [6]. Moreover, the growth in [7] was 93%; in assay [8] it was 106%; in assay [9] it was 108%; in assay [10] it was 114%; in assay [11] it was 102%; in assay [12], 98.5%. Also, the growth in assay [13] is 88.7%; in assay [14] it was 101%; in assay [15] it was 96.2%; in [16] it was 103%; in assay [17] it was 95.4%; in assay [18], 97%. Moreover, the growth in [19] is 124%.
`COC(=O)C1CN(S(=O)(=O)/N=C2\NC(=O)NC2=C(Cl)Cl)C1`: the growth in assay [1] is 101%; in [2], 104%; in assay [3] it was 106%; in assay [4], 123%; in assay [5] it was 103%; in [6] it was 104%. The growth in [7] was 101%; in assay [8], 101%; in assay [9] it was 101%; in assay [10], 107%; in assay [11], 111%; in assay [12], 113%. Also, the growth in assay [13] is 100%; in [14], 105%; in assay [15], 99.3%; in assay [17] it was 95.7%; in assay [18] it was 112%; in [19] it was 108%.
Regarding `N#Cc1c(-c2ccc(Cl)cc2)nc(SCc2ccccc2)nc1N1CCNCC1`, the growth in assay [1] was 0.363% (active); in assay [2], 84.4%; in [3], 44.2%; in assay [4] it was 74.4%; in assay [5], 74.2%; in assay [6], 94.3%. The growth in [7] is 75.6%; in [8], 97.3%; in assay [9] it was 82.1%; in [10], 13.2%; in assay [11] it was -47.6% (active); in assay [12] it was 69.5%. Besides, the growth is 69.8% in [13]; -65.6% (active) in [14]; 59.2% in [15]; 89.8% in [17]; -71.5% (active) in [20]; 108% in [18]. Moreover, in assay [19], the growth is 112%.
`COc1ccc(-c2nc3ccc(-c4nnc(SCC(=O)Nc5ccc(C(=O)/C=C/c6ccc(Cl)cc6)cc5)o4)cc3[nH]2)cc1OC`: the growth in assay [1] is 92.7%; in assay [2] it was 95.1%; in [3] it was 95.2%; in assay [4], 106%; in assay [5] it was 106%; in assay [6] it was 98%. Also, the growth in assay [7] is 83.8%; in assay [8], 112%; in [9], 108%; in assay [10], 97.1%; in assay [11], 108%; in assay [12], 106%. In addition, the growth in [13] is 109%; in [14], 100%; in [15] it was 97.7%; in assay [17], 98%; in [20], 3.17% (active); in assay [18], 105%. The growth in assay [19] was 112%.
For the compound `CCCCCCNC(=O)Oc1ccc(/C(=C(/C)c2ccccc2)c2ccc(OCCN3CCCCCC3)cc2)cc1`, the growth was -9.12% (active) in assay [1]; 12.2% in assay [2]; 41.7% in [3]; 9.02% (active) in [4]; 62.2% in assay [5]; 36.3% in [6]. Also, the growth in assay [7] was 11.1%; in assay [8], -2.81% (active); in [9] it was -39.7% (active); in assay [10], 9.9% (active); in assay [11], -13.3% (active); in assay [12] it was 56%. In addition, the growth in assay [13] is 66.7%; in assay [14], 22.1%; in assay [15], 38.7%; in assay [17], 44.2%; in [20] it was -14.5% (active); in assay [19], 95.9%.

The values above are taken from PubChem BioAssay (NCI).
